Most compounds without a hit are left out; they make up all but 3% or so of the library.
SENP8 block-1: SENP8 (human) protease inhibition; recombinant SENP8, Nedd8 substrate fluorescence; inhibition, % at 20 µM; 360,000 compounds, 0.64% hits; AID 602440; in the data active = inhibition mostly above about 40%, no sharp cut-off; inactive = mostly below about 27%
SENP6 block: blocks the human protease SENP6. Q9GZR1. Recombinant SENP6 catalytic domain, aminoluciferin luminescence. inhibition, % at 10 µM. 330,000 compounds, 1.8% hits. AID 2599;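 active = inhibition above about 50% at the single tested dose, limit read from the data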
SENP8 block-2: blocks the human protease SENP8 | purified SENP8, Z-RLRGG-aminoluciferin cleavage, luminescence | inhibition, % at 10 µM | 330,000 compounds, 1.2% hits | AID 2540; in the data active = inhibition above about 50%
TRAIL sens C8: sensitizes caspase-8 expressing cells to TRAIL | inhibition (viability loss, TRAIL sensitization), % at 10 µM | NB7+C8 cells + TRAIL, ATPlite viability luminescence | AID 624354 | 360,000 compounds, 1% hits;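 active = compounds causing at least 50% loss of cell viability in the single-dose screen, relative to plate controls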
PPC-1+TRAIL kill: kills PPC-1 cancer cells in the presence of TRAIL | PPC-1 cells + TRAIL, ATPLite viability luminescence | cell killing (% activity), % at 4 µM or 5 µM | 220,000 compounds, 0.41% hits | AID 1443;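 active = cell killing above 50% in the first pass at 4 µM, then a duplicate retest at 5 µM averaging 50% or more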
SENP7 inh: inhibitors of human SENP7 protease. recombinant SENP7, Z-RLRGG-aminoluciferin luminescence, 40 min. inhibition, % at 5 µM. 330,000 compounds, 1.5% hits. AID 434973;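 active = inhibition above about 50% at the single test dose, limit read from the data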
Target sequence (Q9BQF6 706-1050 limits assumed): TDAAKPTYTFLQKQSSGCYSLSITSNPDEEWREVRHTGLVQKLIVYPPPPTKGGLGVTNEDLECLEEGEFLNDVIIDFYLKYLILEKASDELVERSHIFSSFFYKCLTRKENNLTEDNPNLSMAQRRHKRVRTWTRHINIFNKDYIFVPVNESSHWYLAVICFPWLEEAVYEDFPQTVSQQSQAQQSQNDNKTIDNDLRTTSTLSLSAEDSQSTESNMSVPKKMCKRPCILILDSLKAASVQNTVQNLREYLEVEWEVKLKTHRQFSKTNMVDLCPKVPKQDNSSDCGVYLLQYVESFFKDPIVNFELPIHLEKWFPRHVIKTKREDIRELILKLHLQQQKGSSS
SENP8 confirm: confirmation of human SENP8 protease inhibitors; inhibition, % at 12.5 µM; 6,200 compounds, 40% hits; AID 488912; shares compounds with SENP7 inh; Recombinant SENP8, Z-RLRGG-aminoluciferin luminescence, 60 min;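 active = mean inhibition across replicates above about 50%, limit read from the data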
SENP6 confirm: confirmation of human SENP6 protease inhibitors; recombinant SENP6, Z-RLRGG-aminoluciferin luminescence; shares compounds with SENP7 inh; AID 488915; inhibition, % at 12.5 µM; 6,200 compounds, 58% hits
SENP7 conf: human SENP7 inhibition, confirmed; 6,200 compounds, 69% hits; recombinant SENP7, Z-RLRGG-aminoluciferin luminescence, 40 min; inhibition, % at 12.5 µM; shares compounds with SENP7 inh; AID 488917
Casp3 SENP sel: caspase-3 inhibition (SENP selectivity assay) | inhibition, % at 12.5 µM | shares compounds with SENP7 inh | AID 488918 | purified caspase-3, Z-DEVD-aminoluciferin luminescence, 60 min | 6,200 compounds, 60% hits;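 active = mean inhibition above about 50%, limit read from the data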
Luc interf: interferes with luciferase luminescence in SENP counter-screen; Pre-incubated SENP8/Z-RLRGG-aminoluciferin, luciferase luminescence interference; shares compounds with SENP7 inh; inhibition, % at 12.5 µM; 6,200 compounds, 39% hits;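 active = mean inhibition above about 50% when retested at one dose, limit read from the data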
A number is an active result; n = inactive; x = no result shown.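 Rule for the calls, unless noted: active = mean inhibition above about 50% in the one-dose retest (limit read from the data); inactive = the rest.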

SMILES	SENP8 block-1	SENP6 block	SENP8 block-2	TRAIL sens C8	PPC-1+TRAIL kill	SENP7 inh	SENP8 confirm	SENP6 confirm	SENP7 conf	Casp3 SENP sel	Luc interf
COc1ccc(OC)c(NC(=O)NCCc2cccc(Cl)c2)c1	n	n	n	n	n	n	x	x	x	x	x
Cc1ccc(C(=O)/C=C\C(=O)c2ccc(C)cc2)cc1	n	x	x	n	n	x	x	x	x	x	x
O=C(/C=C/Nc1ccc(Nc2ccccc2)cc1)c1cccs1	n	x	x	n	n	x	x	x	x	x	x
Cc1nc(NC(=O)c2ccc3c(c2)OCO3)ccc1Br	n	81.2	74.2	n	n	77.4	n	72.4	89.2	72.8	n
COc1ccc(NC(=O)CSc2ncn(-c3ccccc3)n2)cc1Cl	n	93	n	n	n	n	n	n	n	n	n
CC(=O)CC(=O)NC1CCc2ccccc21 (stereo not drawn)	n	x	x	n	x	x	x	x	x	x	x
O=C(Nc1sc2c(c1C(=O)O)CCC2)c1ccccc1Cl	n	n	n	n	x	n	x	x	x	x	x
CCOC(=O)c1oc2cccc(O)c2c1C	n	n	50	n	n	63	n	59	82	59	65
CN=c1scc(C)n1/N=C/c1ccc(O)c(O)c1O	n	n	n	n	n	n	x	x	x	x	x
COC(=O)c1ccccc1N/C=C/C(=O)c1ccc(Br)cc1	n	66	n	n	n	53	n	n	n	n	n
CCc1ccc(-c2ccc(C(=O)O)cc2)nc1	n	n	n	n	n	65.3	76.1	74.0	93.7	90.7	75.2
CC(=O)Nc1nc2ccc(Br)cc2s1	n	80	56	n	n	70	72	69	92	74	59
O=C(COC(=O)c1ccc([N+](=O)[O-])s1)Nc1ccc(Cl)cn1	n	65	n	n	n	n	n	n	n	n	n
O=C1CN(CC(=O)Nc2cccc(Cl)c2Cl)c2ccccc2N1	n	n	n	n	n	n	x	x	x	x	x
CN(C)c1ccc(/C=N/n2ncc3ccccc32)cc1	n	76	68	51	n	n	n	85	97	70	n
Cc1ccc(NC(=O)Nc2cccs2)nc1	n	n	n	n	n	n	x	x	x	x	x
COc1cccc(C(=O)/C=C/Nc2ccc(NC(C)=O)cc2)c1	n	92.7	79.3	n	n	86.8	89.9	89.0	97.5	87.2	89.0
Cc1cc(C)c2c(c1)C(=O)/C(=C/c1ccc(C(=O)O)cc1)CC2	n	92	75	n	x	n	62	51	53	58	n
CC(C)CN(C(=O)CN1CCc2ccccc21)c1c(N)n(CC(C)C)c(=O)[nH]c1=O	n	n	n	n	n	n	x	x	x	x	x
O=C(O)c1cccc(NC(=O)c2cccc(S(=O)(=O)Nc3cccc([N+](=O)[O-])c3)c2)c1	n	65	51	n	x	n	72	69	86	n	n
Cc1occc1C(=O)N/N=C/C=C/c1ccccc1	n	58.4	n	n	n	54.8	70.1	68.3	91.2	86.2	70.0
Nc1ccccc1C(=O)/C=C/c1ccc2c(c1)OCO2	n	84	66	n	n	94	90	81	93	55	73
C/C(=N\NC(=O)c1cccnc1)c1ccc(Br)cc1	n	n	n	n	x	n	x	x	x	x	x
Cc1nc2ccc(-c3nc4ccc(N)cc4[nH]3)cc2[nH]1	n	n	n	n	n	n	x	x	x	x	x
